This is a sample that favours compounds with a hit; in the whole collection about 7.3% have one here.
AmpC detergent = inhibitors of E. coli AmpC beta-lactamase with detergent | P00811 | AmpC hydrolysis of nitrocefin, absorbance 480 nm, 0.01% Triton | Potency, µM (titrated, usually from 114 µM), without a hit: top-dose activity change, negative = inhibition, usual class: inhibitors | 0.041% of 370,000 active | AID 485294;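 further: potency means the concentration at half of the fitted maximal effect; 0% = no-compound wells and -100% = no-enzyme wells; nearly all actives have a fitted effect of over 25% in size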
Target sequence (P00811 whole entry, looked up): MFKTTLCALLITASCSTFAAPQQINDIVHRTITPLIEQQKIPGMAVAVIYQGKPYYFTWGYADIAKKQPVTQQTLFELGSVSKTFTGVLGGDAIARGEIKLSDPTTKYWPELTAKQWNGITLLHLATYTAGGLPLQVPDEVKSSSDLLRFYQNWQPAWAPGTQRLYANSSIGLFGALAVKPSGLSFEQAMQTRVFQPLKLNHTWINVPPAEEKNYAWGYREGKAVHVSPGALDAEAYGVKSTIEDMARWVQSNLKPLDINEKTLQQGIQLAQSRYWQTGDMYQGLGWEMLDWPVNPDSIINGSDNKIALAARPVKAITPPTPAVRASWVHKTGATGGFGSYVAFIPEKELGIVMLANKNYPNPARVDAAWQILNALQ
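AmpC (5.3 nM in the dispensed reagent) in 20 mM phosphate pH 7.0 with 0.01% (detergent screen) or 0.0001% Triton X-100 was preincubated with compounds for 15 min at room temperature. Nitrocefin was then added from an 800 uM solution, and hydrolysis was followed at 480 nm.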
HCMV antiviral = blocks human cytomegalovirus replication. activity change, negative = inhibition, % at 57.5 µM. 4.5% of 410,000 active. AID 1259415. HFF cells, HCMV-luciferase reporter, 72 h; hits give low values; in the data active means activity change below about -60%; inconclusive means no clear call, values can overlap the other calls; inactive means above about -39%
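Human foreskin fibroblasts infected with luciferase-reporter HCMV at MOI 1 PFU/cell, compounds at two doses. Luciferase measured 72 h post infection; normalized to buffer-only basal and Salinomycin (10uM) controls.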
HCV inhibitor = HCV inhibition | AID 651820 | Potency, µM (highest dose often 41.8 µM), for inactives: at the top dose activity change, negative = inhibition, usual class: inhibitors | Huh7.5.1 HCVcc-Cre infection, luciferase reporter, 44 h | 3.4% of 340,000 active; further: potency means the concentration at half of the fitted maximal effect
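Infectious HCV cell culture screen: compound-treated cells (1,000/well, pre-plated 4 h) are infected with HCVcc-Cre at roughly 0.5 moi and grown 44 h. Infection is quantified by luciferase signal after 15 min substrate incubation at room temperature.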
AmpC inh no detg = blocks E. coli AmpC beta-lactamase in detergent-free assay; AmpC nitrocefin hydrolysis, absorbance 480 nm, 0.0001% Triton; Potency, µM (top dose mostly 57.1 µM), inactives show at the top dose activity change, negative = inhibition, actives largely listed as inhibitors; 0.52% of 330,000 active;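 further: potency means the concentration at half of the fitted maximal effect; plate controls were no compound for no effect and no enzyme for full effect; nearly all actives have a fitted effect of over 20% in size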
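20 mM phosphate pH 7.0 + 0.01% (detergent screen) or 0.0001% Triton X-100; 5.3 nM AmpC reagent; cpd preinc 15 min RT; nitrocefin (800 uM stock) to start; A480 q20 s × 4 min; Activity was normalised to no-enzyme and no-compound control wells.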
FMDV antiviral = blocks foot and mouth disease virus | FMDV antiviral cell-based qHTS | Potency, µM (highest dose often 57.9 µM), without a hit: at the highest dose activity change, negative = inhibition, actives largely listed as inhibitors | 1.2% of 410,000 active; calls by dose curve; tested in HEK293T cells; further: read-out not given here; potency means the concentration at half of the fitted maximal effect; nearly all actives have a fitted effect of over 45% in size
* hit, by the source's call; ? = inconclusive; . = no result given; + = active, no number. Unless noted, the call rests on the fitted dose curve; in most records, active means well fitted curve in the direction sought with a large enough effect; inconclusive means small, poorly fitted or top-dose-only effect, or another doubt; inactive means no such curve, though single readings can be large; an effect the other way counts as inactive or inconclusive. Unless noted, on the % scale 0 is the no-effect control and ±100 the full control effect.

SMILES	AmpC detergent	HCMV antiviral	HCV inhibitor	AmpC inh no detg	FMDV antiviral
COc1cc(C(=O)COC(=O)c2c(C)noc2C)cc(OC)c1OC	.	-13.0	-24.6%	-1.9%	-2.3%
Cc1oc2c(c1C(=O)O)C(=O)c1ccccc1C2=O	-0.1%	18.0	8.6%	-21.2%	-24.0%
O=C1C(=O)c2c(C(=O)c3ccccc3)coc2-c2ccccc21	-0.4%	-92.8*	11.2µM*	-34.9%	-1.5%
COc1ccc(-c2ccc(=O)n(Cc3cccc([N+](=O)[O-])c3)n2)cc1	-0.6%	-38.0	11.2µM*	12.4%	?
CCCCOc1ccc(N(CC(=O)NCC2CCCO2)C(=O)CCC(=O)Nc2nccs2)cc1 (stereo unspecified)	-0.4%	-0.8	3.1%	66.2%	-4.3%
COc1ccc(O)c(C(=O)c2cnn(S(=O)(=O)c3ccc(C)cc3)c2)c1	?	-73.9*	-5.5%	-3.0%	8.6%
CCn1c(=O)c(-c2ccccc2)c(O)c2ccccc21	-1.8%	-17.1	-3.3%	-4.5%	-13.3%
COc1ccc(CN2CCCC(C(=O)c3ccc(Cl)cc3)C2)cc1Cn1cccn1 (stereo unspecified)	-0.5%	-9.3	10µM*	81.9%	-14.0%
CC(=O)c1ccc(NC(=O)c2ccc([N+](=O)[O-])o2)cc1	-8.0%	-104.7*	?	-9.6%	44.9%
C=CCn1cc(CN2CCC(C(=O)Nc3cccc(-c4cccc(F)c4)c3)CC2)c(C)n1	1.4%	-19.6	?	127.5%	?
CCc1ccc(NC(=O)c2ccc3c(c2)C(=O)N(CCOC)C3Nc2ccc(CC)cc2)cc1 (stereo unspecified)	-16.8%	-89.9*	-18.8%	-21.1%	28.1%
Cc1ccc(C)c(-c2nnc(NC(=O)c3ccc([N+](=O)[O-])o3)o2)c1	3.0%	-74.1*	?	-20.3%	-12.9%
COC(=O)C1=C(c2ccc(OC(F)(F)F)cc2)C[C@@H]2CC[C@H]1N2C(=O)NCc1ccc(F)cc1	1.4%	-20.5	?	70.6%	0.0%
CC(=O)c1ccc(NC(=O)c2ccc(CN3C(=O)CCn4nc(C)cc43)cc2)cc1	25.7%	0.0	.	.	14.9%
COc1ccccc1NC(=S)N(Cc1ccco1)Cc1cc2cc(C)c(C)cc2[nH]c1=O	?	-61.9*	?	-45.2%	-16.3%
Cc1c(NC(=O)CSc2nc3ccccc3c(=O)n2C(C)C)c(=O)n(-c2ccccc2)n1C	-4.0%	-65.3*	-13.2%	20.0%	-14.1%
Cc1ccc(C(C)NC(=O)/C(C#N)=C\c2c(C)[nH]c3ccccc23)cc1 (stereo unspecified)	-6.5%	-60.5*	-10.5%	-22.5%	-9.8%
Cc1ccc2c(=O)c(C(=O)c3cccc(Cl)c3)cn(CC(=O)NC3CCCCC3)c2n1	1.0%	10.4	.	.	-13.5%
CCOC(CNC(=O)CN1C(=O)COc2ccc(S(=O)(=O)N3CCOCC3)cc21)OCC	-3.7%	+	13.7%	2.8%	0.0%
Cc1cccc(-n2nc(C)cc2N)c1	-0.2%	27.0	5.6%	-12.2%	12.9%
CCn1cc2nc(SCC(=O)Nc3cccc(Cl)c3C)n(Cc3ccc(Cl)cc3)c(=O)c2n1	12.2%	-21.2	.	.	-20.6%
N#CC1=C(N)Oc2cc(O)ccc2C1c1cccs1 (stereo unspecified)	-0.6%	-1.6	-21.2%	-14.9%	?
COc1ccc(C(C(=O)NC(C)(C)C)N(CCc2ccc(OC)c(OC)c2)C(=O)CCC(=O)Nc2cc(C)on2)cc1 (stereo unspecified)	2.5%	7.4	-5.8%	27.9%	1.0%
C=CCn1c(COc2cccc(C)c2C)nnc1SCC(=O)N1CCN(c2ccccc2)CC1	?	?	?	102.9%	17.8µM*
CC(=O)N1CC(=O)N2[C@@H](CO)[C@@H](c3ccc(Br)cc3)[C@@H]2C1	.	-6.8	.	.	.
CCCOc1cccc(C(=O)N(Cc2ccccc2)C2CCS(=O)(=O)C2)c1 (stereo unspecified)	-16.0%	-65.7*	13.8%	49.8%	-19.5%
CCc1nc2c(cnn2-c2ccc(Cl)cc2)c(=O)n1-c1ccc(OC)cc1	?	-36.5	11.2µM*	-13.8%	?
CN1/C(=C\C(=O)CSc2nnc(N)s2)C(C)(C)c2ccccc21	?	?	-8.1%	-34.2%	?
Brc1ccc2[nH]cc(/C=N/N3CCCCC3)c2c1	-1.4%	-83.7*	?	-28.7%	-4.8%
Cc1cccc(C)c1-n1nnnc1C(=O)c1cccnc1	.	21.9	.	.	.

Assay outcomes deposited in PubChem BioAssay by National Center for Advancing Translational Sciences (NCATS).
